From PubChem BioAssay (NCI) come the findings set out here.

The panel holds about 83,000 compounds, 20% with a hit somewhere; the sample as a whole holds those more often.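 Plates (96-well) were seeded with cells, treated with compound at one concentration, and incubated for 48 hours before percent growth was determined.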 A number with no mark means an inactive call. Activity calls are given as the source filed them. Rule for the calls: active = growth percent below 10; inactive = the rest.

The first experiment deals with SW-620 colon. The experiment is described as follows: NCI-60 one-dose screen, 48 h (100 = growth as untreated, 0 = no growth, -100 = all killed). The settings on record: 10 µM unless noted.
As for `COc1ccc(C(=O)c2cc(C)c(OC)c(C)c2)c(OC)c1NC(C)=O`, the growth was 21.2%.
Still for that read-out and setting: then `CCCCCN1C=C/C(=C\C(=O)n2ccc3ccccc32)c2ccccc21`, with 85.2%.
Same read-out and setting: then `COc1ccc(C(=O)C2C(C#N)C(C#N)C3C=Cc4ccccc4N32)cc1` (stereo unspecified), with 26.5%; and `COc1cc2c(cc1OC)C(=O)/C(=C/c1cc(C)c(O)c(C)c1)S2`, with 33.4%.
The same measure, in the same setting: for `CN1CCN(C(=O)[C@]23CCC(C)(C)C[C@H]2C2=CC[C@@H]4[C@@]5(C)C/C(=C/c6cccnc6)C(=O)C(C)(C)[C@@H]5CC[C@@]4(C)[C@]2(C)CC3)CC1` the value was 44.6%.
In the case of `COc1cc(C=O)ccc1OC1OC(COC(C)=O)C(OC(C)=O)C(OC(C)=O)C1OC(C)=O` (stereo unspecified), the growth was 99.7%.
The same measure, in the same setting: then `Cc1ccc(CNc2c3ccccc3nc3cc(NC(=O)CCN4CCCC4)ccc23)cc1`, with -57.4% (active).
The same measure, in the same setting: then `N#Cc1c(NCc2ccccc2I)sc2c1CCCCC2`, with 97.2%; and `Cn1nc(CC#N)c2c(=N)n(N)cnc21`, with 104%; and `COc1cc2nc(-c3ccc(Cl)cc3)cc(OCCCN3CCCC3)c2cc1OC`, with 30.4%.
Still for that read-out and setting: for `CCCCCCNC(=O)Nc1ccc2cc3ccc(NC(=O)NCCCCCC)cc3nc2c1` the value was -78.1% (active); for `O=C(Cn1c(C(=O)c2ccccc2)nc2ccccc21)c1ccc(F)cc1`, 22.9%.
As to `O=C(/C(=C\c1ccc([N+](=O)[O-])cc1)S(=O)Cc1ccc(F)cc1)c1ccc(F)cc1` (stereo unspecified), the growth is -33.5% (active).
Regarding `Cn1ccc2c1CC1CN(Cc3ccco3)C(=O)C1C2C(=O)O` (stereo unspecified), the growth was 98.7%.
Same read-out and setting: then `O=C(O)c1ccc(-c2nn(-c3ccc(C(F)(F)F)cc3)cc2CNc2ccc(Oc3ccccc3)cc2)cc1`, with 93.9%.
`N#CC(C(=O)/C(=N/NC(=O)c1ccccc1O)C(C#N)c1ccccc1)c1ccccc1` (stereo unspecified): the growth is 80.2%.
Regarding `Cc1ccc(NC(=O)Cc2ccc(/C=C/C(=O)c3ncc[nH]3)cc2)cc1`, the growth was 11.7%.
Still for that read-out and setting: then `Nc1n[nH]c2cccc(C#Cc3cccc(C(=O)Nc4cc(CN5CCOCC5)cc(C(F)(F)F)c4)c3)c12`, with 30.9%; and `O=C(/C=C(/C=C/c1coc2ccccc12)OB(F)F)/C=C/c1coc2ccccc12`, with 86.3%; and `Cc1nc2sccn2c1-c1cn2ccsc2n1`, with 96.9%.
Consider `C=C1C(=O)O[C@H]2[C@H]1CC/C(CNC(=O)/C=C/c1ccccc1)=C\CC[C@@]1(C)O[C@@H]21`, for which the growth was -68.4% (active).
On to `N#CC1=C(N)Oc2c(cnn2-c2ccc([N+](=O)[O-])cc2[N+](=O)[O-])C1c1ccccc1` (stereo unspecified), for which the growth is 96.2%.
Same read-out and setting: then `NNC(=O)c1ccc(-n2nc(-c3ccccc3)c3ccccc32)cc1`, with 95.5%.
The same measure, in the same setting: for `CC1=CCC(OC(=O)C(C)(O)CCC(O)(C(=O)OC2(C)C=CC(O)(C(C)C)CC2)C(C)C)(C(C)C)CC1` (stereo unspecified) the value was 103%.
On to `S=c1cc(S)c2cc(Br)ccc2[nH]1`, for which the growth was 99.2%.
The same measure, in the same setting: for `NCCCCCCNc1cc(-c2cccc(OC(F)(F)F)c2)nc2ccc(N3CCCC3)cc12` the value was -86.3% (active); for `COc1cccc(-c2cc(C(=O)Nc3ccc(/C=C/c4ccc(OC5CCN(C)CC5)cc4)cc3)ccc2OC)c1`, -60.5% (active).
Still for that read-out and setting: for `COC(=O)/C=C1\S/C(=N\NC(=O)c2cc3ccc2/C=C\c2ccc(cc2)/C=C\3)N(Cc2ccccc2)C1=O` the value was 18.2%.
On the same count and under the same terms, then `Nc1c(C(=O)Nc2cccc3cnccc23)sc2nc3c(cc12)CN(Cc1ccccc1)CC3`, with 104%; and `Cc1c(C(=O)NCCC(=O)NO)sc2ncnc(Nc3ccc(NC(=O)Nc4cccc(C(F)(F)F)c4)cc3)c12`, with 104%; and `O=S(=O)(NCCCNc1nccc(-c2c(-c3cccc(F)c3)nc3sccn23)n1)c1cccc2ccccc12`, with 42.1%.
For the molecule `CN1C(N2CCN(S(=O)(=O)c3ccccc3)CC2)=NS(=O)(=O)c2ccccc21`, the growth was 123%.
The same measure, in the same setting: then `N#C/C(=C\c1ccccn1)c1nc2cc(Cl)ccc2s1`, with 77.5%; and `COc1cc2oc(-c3cccc(C(=O)Nc4ccccc4)c3)cc(=O)c2c(O)c1OC`, with 94.3%.
Turning to `COc1ccc(/C=C2\Oc3cc(OCCCN4CCCCC4)ccc3C2=O)cc1OC`, the growth was 85%.
As for `O=S(=O)(NCCNc1nccc(-c2c(-c3cccc(F)c3)nc3sccn23)n1)c1ccc(Cl)cc1`, the growth is 59.6%.
The same measure, in the same setting: then `COc1ccc2c(c1)oc1c(C)c3c(c(C)c12)C(=O)N(CCN1CCOCC1)C3=O`, with 93%; and `CNCCn1c(=O)c2cc(OC)c(OC)cc2c2ccc3cc4c(cc3c21)OCO4`, with -47.4% (active).

The subject of a further experiment is MCF7 breast. The description is as above. The settings on record: 10 µM unless noted.
On to `COc1ccc(C(=O)c2cc(C)c(OC)c(C)c2)c(OC)c1NC(C)=O`, for which the growth is 20.8%.
Still for that read-out and setting: then `CCCCCN1C=C/C(=C\C(=O)n2ccc3ccccc32)c2ccccc21`, with 73.5%; and `COc1ccc(C(=O)C2C(C#N)C(C#N)C3C=Cc4ccccc4N32)cc1` (stereo unspecified), with 9.25% (active); and `COc1cc2c(cc1OC)C(=O)/C(=C/c1cc(C)c(O)c(C)c1)S2`, with 20%.
As to `CN1CCN(C(=O)[C@]23CCC(C)(C)C[C@H]2C2=CC[C@@H]4[C@@]5(C)C/C(=C/c6cccnc6)C(=O)C(C)(C)[C@@H]5CC[C@@]4(C)[C@]2(C)CC3)CC1`, the growth was 22.9%.
The same measure, in the same setting: for `COc1cc(C=O)ccc1OC1OC(COC(C)=O)C(OC(C)=O)C(OC(C)=O)C1OC(C)=O` (stereo unspecified) the value was 97.3%; for `Cc1ccc(CNc2c3ccccc3nc3cc(NC(=O)CCN4CCCC4)ccc23)cc1`, -22.4% (active).
Same read-out and setting: for `N#Cc1c(NCc2ccccc2I)sc2c1CCCCC2` the value was 80%.
Consider `Cn1nc(CC#N)c2c(=N)n(N)cnc21`, for which the growth was 100%.
Same read-out and setting: then `COc1cc2nc(-c3ccc(Cl)cc3)cc(OCCCN3CCCC3)c2cc1OC`, with 48.1%; and `CCCCCCNC(=O)Nc1ccc2cc3ccc(NC(=O)NCCCCCC)cc3nc2c1`, with -57.4% (active).
The same measure, in the same setting: then `O=C(Cn1c(C(=O)c2ccccc2)nc2ccccc21)c1ccc(F)cc1`, with 36.4%.
Still for that read-out and setting: for `O=C(/C(=C\c1ccc([N+](=O)[O-])cc1)S(=O)Cc1ccc(F)cc1)c1ccc(F)cc1` (stereo unspecified) the value was 16.4%; for `Cn1ccc2c1CC1CN(Cc3ccco3)C(=O)C1C2C(=O)O` (stereo unspecified), 95.7%; for `O=C(O)c1ccc(-c2nn(-c3ccc(C(F)(F)F)cc3)cc2CNc2ccc(Oc3ccccc3)cc2)cc1`, 70.3%.
Consider `N#CC(C(=O)/C(=N/NC(=O)c1ccccc1O)C(C#N)c1ccccc1)c1ccccc1` (stereo unspecified), for which the growth is 55.3%.
Still for that read-out and setting: then `Cc1ccc(NC(=O)Cc2ccc(/C=C/C(=O)c3ncc[nH]3)cc2)cc1`, with 14.5%; and `Nc1n[nH]c2cccc(C#Cc3cccc(C(=O)Nc4cc(CN5CCOCC5)cc(C(F)(F)F)c4)c3)c12`, with 44.2%; and `O=C(/C=C(/C=C/c1coc2ccccc12)OB(F)F)/C=C/c1coc2ccccc12`, with 82.8%.
Consider `Cc1nc2sccn2c1-c1cn2ccsc2n1`, for which the growth is -39.1% (active).
Take `C=C1C(=O)O[C@H]2[C@H]1CC/C(CNC(=O)/C=C/c1ccccc1)=C\CC[C@@]1(C)O[C@@H]21`: the growth was -22.2% (active).
Same read-out and setting: for `N#CC1=C(N)Oc2c(cnn2-c2ccc([N+](=O)[O-])cc2[N+](=O)[O-])C1c1ccccc1` (stereo unspecified) the value was 97%; for `NNC(=O)c1ccc(-n2nc(-c3ccccc3)c3ccccc32)cc1`, 74%; for `CC1=CCC(OC(=O)C(C)(O)CCC(O)(C(=O)OC2(C)C=CC(O)(C(C)C)CC2)C(C)C)(C(C)C)CC1` (stereo unspecified), 97.9%.
Take `S=c1cc(S)c2cc(Br)ccc2[nH]1`: the growth is 88.7%.
Still for that read-out and setting: then `NCCCCCCNc1cc(-c2cccc(OC(F)(F)F)c2)nc2ccc(N3CCCC3)cc12`, with -72.6% (active).
Take `COc1cccc(-c2cc(C(=O)Nc3ccc(/C=C/c4ccc(OC5CCN(C)CC5)cc4)cc3)ccc2OC)c1`: the growth is -34.9% (active).
Still for that read-out and setting: for `COC(=O)/C=C1\S/C(=N\NC(=O)c2cc3ccc2/C=C\c2ccc(cc2)/C=C\3)N(Cc2ccccc2)C1=O` the value was 32.7%; for `Nc1c(C(=O)Nc2cccc3cnccc23)sc2nc3c(cc12)CN(Cc1ccccc1)CC3`, 96.5%.
The same measure, in the same setting: then `Cc1c(C(=O)NCCC(=O)NO)sc2ncnc(Nc3ccc(NC(=O)Nc4cccc(C(F)(F)F)c4)cc3)c12`, with 89.2%; and `O=S(=O)(NCCCNc1nccc(-c2c(-c3cccc(F)c3)nc3sccn23)n1)c1cccc2ccccc12`, with 37.4%; and `CN1C(N2CCN(S(=O)(=O)c3ccccc3)CC2)=NS(=O)(=O)c2ccccc21`, with 91.1%.
The same measure, in the same setting: for `N#C/C(=C\c1ccccn1)c1nc2cc(Cl)ccc2s1` the value was 37.1%.
`COc1cc2oc(-c3cccc(C(=O)Nc4ccccc4)c3)cc(=O)c2c(O)c1OC`: the growth was 78.1%.
Same read-out and setting: then `COc1ccc(/C=C2\Oc3cc(OCCCN4CCCCC4)ccc3C2=O)cc1OC`, with 85.9%.
The same measure, in the same setting: then `O=S(=O)(NCCNc1nccc(-c2c(-c3cccc(F)c3)nc3sccn23)n1)c1ccc(Cl)cc1`, with 24.7%; and `COc1ccc2c(c1)oc1c(C)c3c(c(C)c12)C(=O)N(CCN1CCOCC1)C3=O`, with 109%.
On to `CNCCn1c(=O)c2cc(OC)c(OC)cc2c2ccc3cc4c(cc3c21)OCO4`, for which the growth is 7.12% (active).
